Values without a mark were called inactive. Results filed as inconclusive are left out. A call without a number means that no potency is given here. Active and inactive are the calls of the source. Unless noted, calls follow the shape of the dose curve; as a rule, active = well fitted curve in the direction sought with a large enough effect in the repeat runs; inconclusive = weak or mixed curves; inactive = no such curve, though single readings can be large; an effect the other way counts as inactive or inconclusive.
Columns and labels:
[1] = qHTS assay to identify small molecule agonists of the hypoxia (HIF-1) signaling pathway (AID 1224846; active = well fitted activation curve with a large enough effect in the signal ratio in the repeat runs, not every such curve was filed as active; the % refers to the signal ratio)
How it was run: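 ME-180 HRE-bla reporter cells; compounds in DMSO, 17 h at 37C; read-out beta-lactamase via CCF4-AM FRET.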

[2] = qHTS assay to identify small molecule agonists of H2AX - cell viability counter screen (AID 1224847; calls by dose curve; also: nearly all actives have a fitted effect of over 30% in size; also: potency is read from the fitted curve at half-maximal effect;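 as to activity change, negative = cytotoxicity: wild-type CHO-K1 cells; top concentration of the series differs between compounds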)
How it was run: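 For this counter screen, overnight-attached CHO-K1 cells received test compounds (15 concentrations, 0.76% DMSO final); 3 hr later at 37C, CellTiter-Glo reagent was added and luminescence recorded after 30 min at room temperature.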

[3] = qHTS RealTime-Glo MT Cell Viability Assay in HepG2 cells - 24 hour (AID 1224867); also: nearly all actives have a fitted effect of over 50% in size; also: potency is read from the fitted curve at half-maximal effect
How it was run: (§1)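 Cell number in HepG2 cultures estimated from NanoLuc luminescence generated by metabolic reduction of a prosubstrate by living cells. The homogeneous, nonlytic format allowed repeated reads at 0, 8, 16, 24, 32 and 40 h of compound exposure.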

[4] = A CellTox Green Cytotoxicity Assay to monitor cytotoxicity in HEK293 cells - 0 hour (AID 1224869); also: nearly all actives have a fitted effect of over 50% in size
How it was run: (§2)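 Real-time, in one plate: 600 HEK293 cells/well with dead-cell DNA dye, pinned compound after 5 h, 37 C incubation over 40 h; viable cells give no appreciable fluorescence.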

[5] = qHTS RealTime-Glo MT Cell Viability Assay in HepG2 cells - 40 hour (AID 1224870); also: nearly all actives have a fitted effect of over 50% in size; also: potency is read from the fitted curve at half-maximal effect
How it was run: (§3)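 HepG2 cells mixed with RealTime-Glo MT reagents (NanoLuc plus cell-permeant prosubstrate) were seeded at 600 cells/well, incubated 5 h at 37 C/5% CO2, then pinned with compounds in DMSO; nonlytic luminescence tracked viability during 40 h treatment.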

[6] = qHTS RealTime-Glo MT Cell Viability Assay in HEK293 cells - 16 hour (AID 1224872); also: nearly all actives have a fitted effect of over 50% in size; also: potency is read from the fitted curve at half-maximal effect; as to activity change, negative = cytotoxicity: top concentration of the series differs between compounds
How it was run: (§4)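 Homogeneous bioluminescent viability format in HEK293 cells (600 cells/well). Following 5 h at 37 C/5% CO2, 23 nL compound was pintooled; the signal was measured repeatedly during 40 h incubation.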

[7] = qHTS RealTime-Glo MT Cell Viability Assay in HepG2 cells - 8 hour (AID 1224873); also: nearly all actives have a fitted effect of over 55% in size
How it was run: as §3

[8] = qHTS RealTime-Glo MT Cell Viability Assay in HEK293 cells - 40 hour (AID 1224874); conditions: RealTime-Glo luminescence; max response: hits give low values; also: nearly all actives have a fitted effect of over 50% in size
How it was run: (§5)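 Kinetic, non-lysing viability readout. Seed HEK293 (600/well) with reagent, incubate 5 h at 37 C/5% CO2, pin 23 nL compound in DMSO, incubate at 37 C, read luminescence at 0, 8, 16, 24, 32, 40 h.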

[9] = A CellTox Green Cytotoxicity Assay to monitor cytotoxicity in HEK293 cells - 24 hour (AID 1224875); also: nearly all actives have a fitted effect of over 45% in size; also: potency is read from the fitted curve at half-maximal effect
How it was run: as §2

[10] = A CellTox Green Cytotoxicity Assay to monitor cytotoxicity in HepG2 cells - 16 hour (AID 1224876); also: nearly all actives have a fitted effect of over 45% in size; also: potency is read from the fitted curve at half-maximal effect
How it was run: (§6)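 Cytotoxicity was tracked as dead-cell DNA fluorescence in HepG2 cells treated with test compounds at 37 C; each time-point value comes from one kinetic series spanning 0, 8, 16, 24, 32 and 40 h.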

[11] = qHTS RealTime-Glo MT Cell Viability Assay in HepG2 cells - 32 hour (AID 1224877); also: nearly all actives have a fitted effect of over 55% in size
How it was run: as §1

[12] = A CellTox Green Cytotoxicity Assay to monitor cytotoxicity in HepG2 cells - 24 hour (AID 1224878); also: nearly all actives have a fitted effect of over 45% in size; also: potency is read from the fitted curve at half-maximal effect
How it was run: as §6

[13] = qHTS RealTime-Glo MT Cell Viability Assay in HEK293 cells - 0 hour (AID 1224880); also: top concentration of the series differs between compounds; nearly all actives have a fitted effect of over 45% in size
How it was run: as §5

[14] = A CellTox Green Cytotoxicity Assay to monitor cytotoxicity in HEK293 cells - 32 hour (AID 1224881); also: nearly all actives have a fitted effect of over 40% in size; also: potency is read from the fitted curve at half-maximal effect
How it was run: as §2

[15] = A CellTox Green Cytotoxicity Assay to monitor cytotoxicity in HepG2 cells - 0 hour (AID 1224882); also: nearly all actives have a fitted effect of over 35% in size
How it was run: as §6

[16] = qHTS assay to identify small molecule antagonists of the estrogen related receptor (ERR) signaling pathway from Tox21 library (AID 1224848); also: nearly all actives have a fitted effect of over 50% in size; also: potency is read from the fitted curve at half-maximal effect
How it was run: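 First, 2,000 ERR cells per well were plated and held 6 h at 37 C/5% CO2. Next, compounds in DMSO were pinned in and left 18 h at 37 C. Finally, ONE-Glo was added and luminescence read after 30 min at room temperature.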

[17] = qHTS assay to identify small molecule agonists of the estrogen related receptor (ERR) signaling pathway from Tox21 library (AID 1224849; calls by dose curve; also: nearly all actives have a fitted effect of over 15% in size); conditions: ERR reporter cell line, ONE-Glo luciferase, 18 h; at 92.4 µM (top of the series) unless noted
How it was run: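 Luciferase activity in ERR pathway reporter cells served as the agonist readout; exposure lasted 18 h at 37 C, with ONE-Glo detection after 30 min at room temperature.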

[18] = qHTS RealTime-Glo MT Cell Viability Assay in HEK293 cells - 32 hour (AID 1224868); also: nearly all actives have a fitted effect of over 50% in size; also: potency is read from the fitted curve at half-maximal effect; as to activity change, negative = cytotoxic: top concentration of the series differs between compounds
How it was run: as §4

[19] = A CellTox Green Cytotoxicity Assay to monitor cytotoxicity in HEK293 cells - 40 hour (AID 1224871); also: nearly all actives have a fitted effect of over 45% in size; also: potency is read from the fitted curve at half-maximal effect
How it was run: as §2

[20] = A CellTox Green Cytotoxicity Assay to monitor cytotoxicity in HepG2 cells - 40 hour (AID 1224879); also: nearly all actives have a fitted effect of over 40% in size; also: potency is read from the fitted curve at half-maximal effect
How it was run: as §6

## C/C=C/C(=O)C1=C(C)CCCC1(C)C
[1]
  outcome: inactive
[2]
  Potency: inactive
[3]
  Potency: inactive
[4]
  Potency: inactive
[5]
  Potency: inactive
[6]
  Potency: inactive
[7]
  Potency: inactive
[8]
  max response: 16.6%
[9]
  Potency: inactive
[10]
  Potency: inactive
[11]
  Potency: inactive
[12]
  Potency: inactive
[13]
  Potency: inactive
[14]
  Potency: inactive
[15]
  Potency: inactive

## CC(=O)OC1CCCCC1
[1]
  outcome: inactive
[16]
  Potency: inactive
[17]
  activity change, positive = activation: 5.62%
[3]
  Potency: inactive
[18]
  Potency: inactive
[4]
  Potency: inactive
[19]
  Potency: inactive
[6]
  Potency: inactive
[7]
  Potency: inactive
[8]
  max response: -7.58%
[9]
  Potency: inactive
[11]
  Potency: inactive
[12]
  Potency: inactive
[20]
  Potency: inactive
[13]
  Potency: inactive
[14]
  Potency: inactive
[15]
  Potency: inactive

## NCCCCCCNCCCCCCN
[1]
  outcome: inactive
[16]
  Potency: inactive
[17]
  activity change, positive = activation: -13.7%
[3]
  Potency: inactive
[18]
  Potency: inactive
[4]
  Potency: inactive
[5]
  Potency: inactive
[19]
  Potency: inactive
[6]
  Potency: inactive
[7]
  Potency: inactive
[8]
  max response: -6.12%
[9]
  Potency: inactive
[10]
  Potency: inactive
[11]
  Potency: inactive
[12]
  Potency: inactive
[20]
  Potency: inactive
[13]
  Potency: inactive
[14]
  Potency: inactive
[15]
  Potency: inactive

## O=S(O)O
[1]
  activation: -0.609% [at 15.8 µM]
[2]
  activity change, negative = cytotoxicity: 3.26% [at 31.6 µM]
[3]
  activity change, negative = cytotoxicity: 3.99% [at 15.8 µM]
[18]
  activity change, negative = cytotoxic: 13.4% [at 15.8 µM]
[5]
  activity change, negative = cytotoxic: -0.0421% [at 15.8 µM]
[19]
  cytotoxicity increase: -2.31% [at 15.8 µM]
[6]
  activity change, negative = cytotoxicity: 5.35% [at 15.8 µM]
[7]
  viability change, negative = cytotoxic: 3.13% [at 15.8 µM]
[8]
  max response: 7.9%
[9]
  activity change: -0.851% [at 15.8 µM, hits give high values]
[10]
  cytotoxicity increase: -6.63% [at 15.8 µM]
[11]
  activity change, negative = cytotoxic: 4.15% [at 15.8 µM]
[12]
  cytotoxicity: -9.86% [at 15.8 µM]
[20]
  cytotoxicity increase: -12.9% [at 15.8 µM]
[13]
  activity change, negative = cytotoxicity: 10.2% [at 15.8 µM]
[14]
  cytotoxicity increase: 0.593% [at 15.8 µM]
[15]
  cytotoxicity: -14.5% [at 15.8 µM]

## Cc1ccc(N)cc1O
[1]
  outcome: inactive
[2]
  Potency: 101 µM (active)
[3]
  Potency: inactive
[4]
  Potency: inactive
[5]
  Potency: inactive
[19]
  Potency: inactive
[7]
  Potency: inactive
[11]
  Potency: inactive
[13]
  Potency: inactive
[15]
  Potency: inactive

## C[C@@H]1CC[C@H]2C(C)(C)[C@H]3C[C@@]12CC[C@@]3(C)O
[1]
  outcome: inactive
[16]
  Potency: inactive
[17]
  activity change, positive = activation: -6.53%
[3]
  Potency: inactive
[18]
  Potency: inactive
[4]
  Potency: inactive
[5]
  Potency: inactive
[19]
  Potency: 38.8 µM (active)
[7]
  Potency: inactive
[8]
  max response: -18.5%
[9]
  Potency: 38.8 µM (active)
[11]
  Potency: inactive
[12]
  Potency: 48.9 µM (active)
[20]
  Potency: 54.9 µM (active)
[13]
  Potency: inactive
[14]
  Potency: 38.8 µM (active)

## CCN(CC)CCCN(c1ccccc1)C1Cc2ccccc2C1
[1]
  outcome: inactive
[2]
  Potency: inactive
[3]
  Potency: inactive
[4]
  Potency: inactive
[5]
  Potency: inactive
[6]
  Potency: inactive
[7]
  Potency: inactive
[9]
  Potency: inactive
[11]
  Potency: inactive
[12]
  Potency: 23.9 µM (active)
[20]
  Potency: 23.9 µM (active)
[14]
  Potency: inactive

## CC(C)C(=O)OCc1ccccc1
[1]
  outcome: inactive
[2]
  Potency: inactive
[3]
  Potency: inactive
[4]
  Potency: inactive
[5]
  Potency: inactive
[7]
  Potency: inactive
[8]
  max response: 18.1%

## CCCCCCCCCCc1ccccc1
[1]
  outcome: inactive
[16]
  Potency: inactive
[17]
  activity change, positive = activation: 0.758%
[3]
  Potency: inactive
[18]
  Potency: inactive
[4]
  Potency: inactive
[5]
  Potency: inactive
[19]
  Potency: inactive
[6]
  Potency: inactive
[8]
  max response: -5.33%
[9]
  Potency: inactive
[11]
  Potency: inactive
[12]
  Potency: inactive
[20]
  Potency: inactive
[13]
  Potency: inactive
[14]
  Potency: inactive
[15]
  Potency: inactive

## O=C1NC2CCCCN2C12CCN(CCCN1c3ccccc3CCc3ccc(Cl)cc31)CC2 (configuration not stated)
[1]
  outcome: inactive
[16]
  Potency: 23.7 µM (active)
[17]
  activity change, positive = activation: -64.1% [at 42.5 µM]
[3]
  Potency: 23.9 µM (active)
[18]
  Potency: 9.52 µM (active)
[5]
  Potency: 23.9 µM (active)
[19]
  Potency: 21.3 µM (active)
[6]
  Potency: 8.49 µM (active)
[9]
  Potency: 19 µM (active)
[10]
  Potency: 23.9 µM (active)
[12]
  Potency: 23.9 µM (active)
[20]
  Potency: 23.9 µM (active)
[13]
  Potency: inactive
[14]
  Potency: 21.3 µM (active)

## CC(C)(C)c1cc(CCC(=O)NCCCCCCNC(=O)CCc2cc(C(C)(C)C)c(O)c(C(C)(C)C)c2)cc(C(C)(C)C)c1O
[1]
  outcome: inactive
[2]
  Potency: inactive
[4]
  Potency: inactive
[5]
  Potency: inactive
[19]
  Potency: inactive
[8]
  max response: -24.8%
[9]
  Potency: inactive
[10]
  Potency: inactive
[12]
  Potency: inactive
[20]
  Potency: inactive
[13]
  Potency: inactive
[14]
  Potency: inactive
[15]
  Potency: inactive

## COc1cccc(O)c1
[1]
  outcome: inactive
[2]
  Potency: inactive
[3]
  Potency: inactive
[18]
  Potency: inactive
[5]
  Potency: inactive
[19]
  Potency: inactive
[6]
  Potency: inactive
[8]
  max response: 11.4%
[9]
  Potency: inactive
[10]
  Potency: inactive
[11]
  Potency: inactive
[12]
  Potency: inactive
[20]
  Potency: inactive
[13]
  Potency: inactive
[14]
  Potency: inactive
[15]
  Potency: inactive

## CC(C)=CCCC(C)CCOC(=O)C(C)C (configuration not stated)
[1]
  outcome: inactive
[2]
  Potency: inactive
[3]
  Potency: inactive
[18]
  Potency: inactive
[5]
  Potency: inactive
[19]
  Potency: inactive
[6]
  Potency: inactive
[7]
  Potency: inactive
[8]
  max response: 12.8%
[9]
  Potency: inactive
[10]
  Potency: inactive
[11]
  Potency: inactive
[12]
  Potency: inactive
[20]
  Potency: inactive
[13]
  Potency: inactive
[14]
  Potency: inactive
[15]
  Potency: inactive

## O=C(c1ccccc1)c1cc(Cl)ccc1O
[1]
  outcome: inactive
[16]
  Potency: inactive
[17]
  activity change, positive = activation: -10.3%
[3]
  Potency: inactive
[5]
  Potency: inactive
[7]
  Potency: inactive
[8]
  max response: -24.1%
[10]
  Potency: inactive
[12]
  Potency: inactive
[20]
  Potency: inactive
[13]
  Potency: inactive
[15]
  Potency: inactive

## CCCCN(C)C
[1]
  outcome: inactive
[2]
  Potency: inactive
[3]
  Potency: inactive
[18]
  Potency: inactive
[5]
  Potency: inactive
[19]
  Potency: inactive
[6]
  Potency: inactive
[8]
  max response: 1.09%
[9]
  Potency: inactive
[10]
  Potency: inactive
[12]
  Potency: inactive
[20]
  Potency: inactive
[13]
  Potency: inactive
[14]
  Potency: inactive
[15]
  Potency: inactive

Source: PubChem BioAssay (Tox21)
